Assay results published in PubChem BioAssay AID1063 (University of Pittsburgh Molecular Library Screening Center, 2008).
Hit rate of the full screen: of about 200,000 compounds, about 18,000 (9%) were called active. Rule as the data show it: active = inhibition above about 50%; inactive = the rest. The list comes from a sample in which actives are over-represented; it also holds similar structures and randomly drawn compounds.

assay: antileishmanial activity against promastigotes – primary screen (AID 1063); settings: Leishmania major promastigotes, resazurin fluorescence viability; at 10 µM; stronger effect = higher value;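 also: promastigotes grown with compound for 44 hours at 28 °C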

SMILES	inhibition
c1cncc(CNCCc2c[nH]c3ccccc23)c1	22.7% (inactive)
CCN(N=Nc1nonc1OC)c1nonc1OC	0.16% (inactive)
CN1CCN(C(=S)SCC(=O)Nc2ccc(Cl)cc2C(=O)c2ccccc2)CC1	8.25% (inactive)
O=C(NC(c1ccc(Cl)cc1)P(=O)(Oc1ccccc1)Oc1ccccc1)OCc1ccccc1 (stereo not given)	10.2% (inactive)
COc1ccc(C2N3CC(C)(C)CN23)cc1 (stereo not given)	-5.78% (inactive)
COc1ccc(-c2nn(CCC#N)cc2C(=O)O)cc1	-0.84% (inactive)
C[N+]1(C)CCOC(O)(c2ccc(-c3ccc(C4(O)C[N+](C)(C)CCO4)cc3)cc2)C1 (stereo not given)	20.9% (inactive)
COc1ccc(CN2C(=O)NC(=O)/C(=C\c3ccc(OC)c(OC)c3OC)C2=O)cc1	-6.27% (inactive)
OC1/C(=C/c2ccc(C(F)(F)F)cc2)N2CCC1CC2 (stereo not given)	0.72% (inactive)
COC(=O)N1C(c2ccccc2)C1c1ccccc1 (stereo not given)	-7.32% (inactive)
Cc1ccsc1C(=O)C1CCCN(Cc2ccc(O)cc2)C1 (stereo not given)	83.9% (active)
O=C(NCC(c1cccnc1)N1CCN(c2ccccc2)CC1)Oc1ccccc1 (stereo not given)	86.7% (active)
O=C(Cc1ccccc1)N1CCN(C2CCCCCC2)CC1	64.8% (active)
Cc1c(C(=O)O)cccc1-n1c(C)cc(/C=C2\C(=O)NC(=O)N(c3ccc4c(c3)OCO4)C2=O)c1C	2.09% (inactive)
CC(C)Oc1cccc(C(=O)C2CCCN(C3CCOCC3)C2)c1 (stereo not given)	93.2% (active)
CN(C)CCCN=Cc1c(O)n(Cc2ccco2)c(=O)[nH]c1=O	-6.14% (inactive)
COc1ccc(C(=O)C2CCCN(Cc3ccc(C)s3)C2)cc1OC (stereo not given)	89.4% (active)
Cn1c(O)c(C=NCCN2CCNCC2)c(=O)n(C)c1=O	-6.59% (inactive)
CC(=NCc1ccc2c(c1)OCO2)c1c(O)[nH]c(=O)[nH]c1=O	-2.64% (inactive)
Cc1nc2ccccn2c1P(=S)(N1CCCCC1)N1CCCCC1	97.4% (active)
CC(=O)N(C1=NCCCS1)c1ccccc1F	-4.7% (inactive)
COc1ccc(NC(=O)c2cn(CCC#N)nc2-c2ccc([N+](=O)[O-])cc2)cc1	-5.27% (inactive)
O=C(COC(=O)Cc1ccccc1)Nc1ccc(F)cc1	0.24% (inactive)
Cc1cccc(-n2c(O)c(C=NC34CN5CN(CN(C5)C3)C4)c(=O)[nH]c2=O)c1	-14.4% (inactive)
COc1cc(-n2c(=S)[nH]c3ccc(C)cc3c2=O)c(Cl)cc1Cl	43.6% (inactive)

SMILES	inhibition
O=c1[nH]c(=O)n(-c2ccccc2)c(O)c1C=NC12CN3CN(CN(C3)C1)C2	-6.09% (inactive)
Cc1cccc2c(CCN)c[nH]c12	0.35% (inactive)
CN1CCN(C(=O)COc2ccc(C(C)(C)C)cc2Br)CC1	59.9% (active)
O=C(C1CC(=O)N(C2CCCC2)C1)N1CCC2(CC1)OCCO2 (stereo not given)	-6.1% (inactive)
CN(C)P(=S)(Nc1ccccc1)C(Cl)(Cl)Cl (stereo not given)	28.1% (inactive)
CN(C)C(=O)Oc1cc(=O)n2c3c(cccc13)CCC2	23.7% (inactive)
Cc1ccc(-c2cc(C(=O)N3CCC4(CC3)OCCO4)no2)cc1	3.46% (inactive)
CCOC(=O)C(O)(c1ccc(NC(=O)c2ccco2)c(OC)c1)C(F)(F)F (stereo not given)	73.8% (active)
CCOC(=O)C(O)(c1ccc(N)c(OC)c1)C(F)(F)F (stereo not given)	-13.8% (inactive)
O=C(COc1ccc2ccccc2c1)N1CCN(Cc2ccncc2)CC1	44.3% (inactive)
CC(C(=O)Nc1ccc(Cl)cc1Cl)N1CC=C(c2ccccc2)CC1 (stereo not given)	-2.71% (inactive)
O=C(CCN1CCCCC1)NCC(=O)Nc1ccc(Br)cc1C(=O)c1ccccc1	91.4% (active)
CN1CCN(c2cc(N3CCNCC3)ccc2[N+](=O)[O-])CC1	44% (inactive)
CC[N+]1(C)CCCC(OC(=O)C(O)(c2ccccc2)c2ccccc2)C1 (stereo not given)	-2.17% (inactive)
CN(C)c1ccc(/C=C2\CC3C4CC=C5CC(O)CCC5(C)C4CCC3(C)C2=O)cc1 (stereo not given)	37% (inactive)
Cc1ccc(-c2nn(CCC#N)cc2C(=O)O)cc1C	-5.5% (inactive)
CN1C2C=C(N(C(=O)c3ccc(Cl)cc3)c3ccccc3)CC1CC2 (stereo not given)	-6.27% (inactive)
O=[N+]([O-])c1ccc(C2C3C(c4ccccc4)=NC4(CCCCC4)N32)cc1 (stereo not given)	19.8% (inactive)
CC(C)c1ccc(OCC(=O)N2CCN(C)CC2)c(Br)c1	37.9% (inactive)
O=C1NC(=O)N(c2ccc(F)cc2)C(=O)/C1=C/c1ccc2c(c1)CCCN2Cc1ccccc1	7.8% (inactive)
CCOC(=O)C1(Cc2ccc(Cl)cc2)CCN(C(C)CCn2cccn2)CC1 (stereo not given)	80.9% (active)
Cc1cc(/C=C2/C(=O)NC(=O)N(Cc3ccco3)C2=O)c(C)n1-c1ccc(C(=O)O)cc1	-6.68% (inactive)
CC(C)Nc1nc(Cl)nc(NC(C)C)n1	24.7% (inactive)
Nc1ccc(C(=O)N/N=C2/CN3CCC2CC3)cc1	-7.96% (inactive)
Cc1nc2ccc(N3CCN(C)CC3)cc2nc1C	3.66% (inactive)

SMILES	inhibition
COP(=O)(OC)C(NC(=O)c1ccc(C)cc1)C(Cl)(Cl)Cl (stereo not given)	-7.25% (inactive)
Fc1ccc(N2CCN(Cc3ccc4c(c3)OCO4)CC2)cc1	44.5% (inactive)
COP(=O)(NS(=O)(=O)c1ccccc1)OC	-6.48% (inactive)
COc1ccccc1N=Nc1c(O)[nH]c(=S)[nH]c1=O	-4.5% (inactive)
CCc1nnc(NS(=O)(=O)c2ccc(N=Cc3c(O)n(-c4ccccc4)c(=O)[nH]c3=O)cc2)s1	-1.81% (inactive)
Cc1ccc(Cn2nnnc2CN2CCC(n3nnc4ccccc43)CC2)cc1	4.28% (inactive)
Cc1cc(C=C2C(=O)NC(=O)NC2=O)c(C)n1-c1ccncc1	0.48% (inactive)
COc1cccc(N2C(=O)NC(=O)/C(=C\c3ccc([N+](=O)[O-])s3)C2=O)c1	93.6% (active)
CCOC(=O)C(O)(c1ccc(N=Cc2ccccc2O)c(C)c1)C(F)(F)F (stereo not given)	-7.14% (inactive)
Cc1cccc(N2C(=O)NC(=O)/C(=C\c3cnn(-c4ccccc4)c3)C2=O)c1	-2.18% (inactive)
CN1CCN(Cc2ccccc2C(F)(F)F)CC1	0.79% (inactive)
CN(C)/C=C(\C=[N+](C)C)c1[nH]ncc1[N+](=O)[O-]	-3.98% (inactive)
COc1cc(Cn2c(N)c(C(=O)NCc3ccco3)c3nc4ccccc4nc32)cc(OC)c1OC	100% (active)
CC(Cc1cccs1)NCc1ccc(Cl)cc1 (stereo not given)	37.3% (inactive)
C[C@@]1([C@@H](NP(=O)(c2ccccc2)c2ccccc2)c2ccccc2)C[C@H]1CCO	-1.91% (inactive)
CCCCC(=O)N/N=C/c1c(O)n(CC)c(=S)n(CC)c1=O	-5.9% (inactive)
COc1ccccc1N1CCN(C(CNC(=O)Oc2ccccc2)c2cccnc2)CC1 (stereo not given)	90.8% (active)
CCN(CC)c1ccc([N+](=O)[O-])c2cccnc12	9.8% (inactive)
CN(C)CC1CCCCC1OC(=O)c1ccc(Cl)c(Cl)c1 (stereo not given)	56.1% (active)
COc1ccc(CN2CCN(c3ccccc3F)CC2)c(OC)c1	9.36% (inactive)
Cc1ccnc(-n2c(C)cc(/C=C3\C(=O)NC(=S)N(C)C3=O)c2C)c1	70% (active)
C=CCn1c(O)c(/C=N/N2CCOCC2)c(=O)[nH]c1=S	-4.94% (inactive)
CCN1CCN(c2ccc([N+](=O)[O-])cc2C#N)CC1	3.77% (inactive)
O=C(Nc1cccc2ccccc12)N1CCC2(CC1)OCCO2	0.77% (inactive)
OCC#CC[N+]1(CC#Cc2ccccc2)CCCC1	-1.69% (inactive)
